The values that follow come from PubChem BioAssay (NCATS).

One assay concerns MCC-13. Nature of the assay: qHTS assay to identify novel small-molecules to repurpose for Merkel cell carcinoma treatment (AID 1296009). Further: nearly all actives have a fitted effect of over 60% in size. Further: potency means the concentration at half of the fitted maximal effect. The conditions noted are these: MCC and control cell lines, CellTiter-Glo viability, 72 h; series mostly up to 46 µM. Summed up: (§1)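 qHTS format: cells treated with library compounds in DMSO across 8 (NPC) or 11 (MIPE) concentrations. Readout after 72 hr at 37 degree celsius was CellTiter-Glo luminescence.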

A further assay concerns MCC-26. The description is as above. As to conditions: MCC and control cell lines, CellTiter-Glo viability, 72 h; series mostly up to 46 µM. Summed up:
as §1

A further assay deals with MKL-1. The assay is described as above. The conditions noted are these: MCC and control cell lines, CellTiter-Glo viability, 72 h; series mostly up to 46 µM. Summed up:
as §1

For another assay, the system named is MKL-2. Described as above. The conditions noted are these: MCC and control cell lines, CellTiter-Glo viability, 72 h; series mostly up to 46 µM. Summed up:
as §1

Another assay deals with UISO. Described as above. The conditions noted are these: MCC and control cell lines, CellTiter-Glo viability, 72 h; series mostly up to 46 µM. An outline of the steps:
as §1

The next assay deals with WaGa. The description is as above. The conditions noted are these: MCC and control cell lines, CellTiter-Glo viability, 72 h; series mostly up to 46 µM. An outline of the steps: as §1
The subject of another assay is C33A. As to the kind of experiment: Primary qHTS to identify gynecologic anti-cancer compounds using libraries of approved drugs and bioactive compounds (AID 1345084). Further: nearly all actives have a fitted effect of over 55% in size. Further: potency means the concentration at half of the fitted maximal effect. The conditions noted are these: Gynecologic cancer cell panel viability, ATPlite luminescence, 48 h; series mostly up to 57.5 µM. Summed up: (§2)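 Five-concentration response, 48 h; readout is ATP-driven luciferase luminescence.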

The subject of another assay is CASKI. Described as above. As to conditions: Gynecologic cancer cell panel viability, ATPlite luminescence, 48 h; series mostly up to 57.5 µM. Summed up: as §2
The next assay deals with Es-2. The assay is described as above. As to conditions: Gynecologic cancer cell panel viability, ATPlite luminescence, 48 h; series mostly up to 57.5 µM. An outline of the steps:
as §2

The test system of the next assay is HeLa. The description is as above. As to conditions: Gynecologic cancer cell panel viability, ATPlite luminescence, 48 h; series mostly up to 57.5 µM. Summed up: as §2
A further assay concerns Hek293T. The assay is described as above. As to conditions: Gynecologic cancer cell panel viability, ATPlite luminescence, 48 h, control line for the selectivity index; series mostly up to 57.5 µM. Summed up: as §2
For the next assay, the system named is JEG-3. The assay is described as above. As to conditions: Gynecologic cancer cell panel viability, ATPlite luminescence, 48 h; series mostly up to 57.5 µM. Summed up:
as §2

The next assay has as its system OV90. The description is as above. As to conditions: Gynecologic cancer cell panel viability, ATPlite luminescence, 48 h; series mostly up to 57.5 µM. Summed up:
as §2

The test system of another assay is PA-1. The assay is described as above. As to conditions: Gynecologic cancer cell panel viability, ATPlite luminescence, 48 h; series mostly up to 57.5 µM. Summed up:
as §2

Another assay concerns SKOV3. The assay is described as above. The conditions noted are these: Gynecologic cancer cell panel viability, ATPlite luminescence, 48 h; series mostly up to 57.5 µM. An outline of the steps: as §2
The next assay deals with Tov-21-G. The description is as above. As to conditions: Gynecologic cancer cell panel viability, ATPlite luminescence, 48 h; series mostly up to 57.5 µM. An outline of the steps: as §2
The next assay deals with Tov112D. Described as above. As to conditions: Gynecologic cancer cell panel viability, ATPlite luminescence, 48 h; series mostly up to 57.5 µM. Summed up: as §2
A short description of assay [1]: Drug repurposing screens with cells derived from glioblastoma tumor samples (AID 1345199). Further: nearly all actives have a fitted effect of over 40% in size. As to conditions: GBM patient neurospheres viability, ATP luminescence, 48 h. Summed up:
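Four patient lines of CD133+ GBM neurospheres were screened at several concentrations; hits were retested in those lines plus three slower-growing GBM lines, using 48-hour treatment and ATP-based viability.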

A further assay deals with CAOV3. Nature of the assay: Primary qHTS to identify gynecologic anti-cancer compounds using libraries of approved drugs and bioactive compounds (AID 1345084). Further: nearly all actives have a fitted effect of over 55% in size. Further: potency means the concentration at half of the fitted maximal effect. As to conditions: Gynecologic cancer cell panel viability, ATPlite luminescence, 48 h; series mostly up to 57.5 µM. An outline of the steps:
as §2

Where [2] appears, read: at 45.9 µM (top of the series), tumour line B.
The mark [3] stands for this setting: at 45.9 µM (top of the series), tumour line D.
Setting [4] is: at 46.1 µM (top of the series), tumour line C.
Setting [5] is: at 46 µM (top of the series), tumour line A.
Where [6] appears, read: at 20 µM (top of the series), tumour line C.
Where [7] appears, read: at 21.2 µM (top of the series), tumour line B.
Where [8] appears, read: at 21.2 µM (top of the series), tumour line D.
Setting [9] is: at 21.3 µM (top of the series), tumour line A.

Each structure is given as a SMILES string. Inconclusive results are not listed. Unmarked numbers belong to inactive results. Active and inactive are the calls of the source. The call rests on the fitted dose curve; in most records, active means well fitted curve in the direction sought with a large enough effect; inconclusive means small, poorly fitted or top-dose-only effect, or another doubt; inactive means no such curve, though single readings can be large; an effect the other way counts as inactive or inconclusive.
On the % scale 0 is the no-effect control and ±100 the full control effect.

`NCCNCCNCCN`: the Potency entry in the assay with MCC-13, in the assay with MCC-26, with MKL-1, in the assay with MKL-2, in the assay with UISO and in the assay with WaGa was “inactive” throughout. For the same compound, the Potency entry with C33A, in the assay with CASKI, in the assay with Es-2, in the assay on HeLa, with Hek293T and with JEG-3 was “inactive” throughout. Besides, the Potency result in the assay on OV90, with PA-1, in the assay on SKOV3, in the assay with Tov-21-G and in the assay with Tov112D was “inactive” each time. Besides, the figures for the activity, negative = cell killing in assay [1] (setting [2]), in [1] (setting [3]) and in assay [1] (setting [4]) were -6%, -28.2% and -8.15%, respectively.
For `CS(=O)(=O)c1ccc([C@@H](O)[C@@H](CF)NC(=O)C(Cl)Cl)cc1`, the Potency result in the assay with MCC-13, in the assay on MCC-26, with MKL-1, in the assay with MKL-2, with UISO and in the assay with WaGa was “inactive” in each case. For the same compound, the Potency result in the assay on C33A, with CAOV3, in the assay on CASKI, in the assay with Es-2, in the assay with HeLa and with Hek293T was “inactive” throughout. Besides, the Potency entry in the assay on JEG-3, in the assay on OV90, with PA-1, in the assay on SKOV3 and with Tov112D was “inactive” in each case.
As to `C[C@H]1O[C@@H](n2cc(F)c(=O)[nH]c2=O)[C@H](O)[C@@H]1O`, the Potency entry with MCC-13, in the assay on MCC-26, in the assay on MKL-1, with MKL-2, with UISO and in the assay on WaGa was “inactive” in each case. In addition, the Potency entry with C33A, in the assay with CAOV3, in the assay with CASKI, in the assay with Es-2, with HeLa and in the assay on Hek293T was “inactive” in each case. The Potency entry with JEG-3, in the assay on OV90, in the assay on PA-1, with SKOV3 and in the assay with Tov112D was “inactive” in each case. The activity, negative = cell killing was -19.9% in assay [1] (setting [2]), -17.4% in assay [1] (setting [3]), -26.5% in assay [1] (setting [5]) and 3.86% in assay [1] (setting [4]).
Regarding `O=C1NC(=O)[C@@]2(CCOc3ccc(F)cc32)N1`, the Potency entry with MCC-13, with MCC-26, in the assay on MKL-1, in the assay with MKL-2, with UISO and with WaGa was “inactive” each time. The Potency result with C33A, with CASKI, in the assay with Es-2, in the assay on HeLa, with Hek293T and in the assay on JEG-3 was “inactive” throughout. In addition, the Potency result with OV90, with PA-1, in the assay with SKOV3, in the assay with Tov-21-G and in the assay on Tov112D was “inactive” each time. The activity, negative = cell killing in assay [1] (setting [2]) was -4.87%; in assay [1] (setting [3]), 4.44%; in [1] (setting [5]), -16.6%; in assay [1] (setting [4]) it was -0.68%.
`C[C@H](N)[C@H](O)c1cccc(O)c1`: the Potency result in the assay with MCC-13, with MCC-26, in the assay with MKL-1, with MKL-2, in the assay on UISO and with WaGa was “inactive” each time. The Potency result in the assay with C33A, with CAOV3, in the assay with CASKI, with Es-2, in the assay with HeLa and in the assay on Hek293T was “inactive” in each case. The Potency result in the assay on JEG-3, in the assay with OV90, with PA-1, in the assay on SKOV3, with Tov-21-G and in the assay with Tov112D was “inactive” in each case. The activity, negative = cell killing in assay [1] (setting [6]) was -4.02%; in assay [1] (setting [7]), -13%; in assay [1] (setting [8]), -3.31%; in assay [1] (setting [9]), -12.7%.
As for `CC(C)c1c(C(=O)Nc2ccccc2)c(-c2ccccc2)c(-c2ccc(F)cc2)n1CC[C@@H](O)C[C@@H](O)CC(=O)O`, the Potency is 23.7 µM (active) in the assay with MCC-13; 23.7 µM (active) in the assay with MCC-26; 3.35 µM (active) in the assay on MKL-1; 2.66 µM (active) with MKL-2; 10.6 µM (active) in the assay with UISO; 7.5 µM (active) with WaGa. Moreover, the Potency result with C33A, in the assay with CAOV3, in the assay with CASKI, with Es-2, in the assay with HeLa and in the assay on Hek293T was “inactive” each time. Also, the Potency result in the assay on JEG-3, in the assay on OV90, with SKOV3, with Tov-21-G and in the assay with Tov112D was “inactive” in each case.
As for `CC[N+](CC)(CC)CCOc1ccc(/C=C/c2ccccc2)cc1`, the Potency result in the assay on MCC-13 and in the assay with MCC-26 was “inactive” each time. The Potency in the assay on MKL-1 was 2.99 µM (active); in the assay on MKL-2 it was 1.68 µM (active); with UISO, 1.19 µM (active); in the assay with WaGa, 1.88 µM (active); in the assay on C33A, 14.1 µM (active); with CAOV3 it was 10 µM (active). The Potency with JEG-3 is 31.6 µM (active); in the assay with OV90 it was 17.8 µM (active); with PA-1, 2.51 µM (active); in the assay with SKOV3, 10 µM (active); in the assay with Tov-21-G, 25.1 µM (active).
With `COc1cc2[nH]c(=O)[nH]c(=O)c2cc1OC`, the Potency entry in the assay with MCC-13, in the assay on MCC-26, in the assay with MKL-1, in the assay with MKL-2, with UISO and in the assay with WaGa was “inactive” throughout. Further, the Potency result in the assay on C33A, with CASKI, in the assay with Es-2, with HeLa, in the assay with Hek293T and in the assay on JEG-3 was “inactive” each time. The Potency result in the assay with OV90, in the assay on PA-1, in the assay with SKOV3, in the assay with Tov-21-G and with Tov112D was “inactive” in each case. The activity, negative = cell killing in assay [1] (setting [6]) was -13.5%; in assay [1] (setting [7]) it was -9.77%; in [1] (setting [8]), 1.35%; in assay [1] (setting [9]) it was -29.6%.
As for `C=Cc1c(C)c2cc3[nH]c(cc4nc(cc5nc(cc1[nH]2)C(C)=C5CCC(=O)O)C(CCC(=O)O)=C4C)c(C)c3C=C`, the Potency result in the assay with MCC-13, in the assay with MCC-26, in the assay on MKL-1, in the assay on MKL-2, in the assay on UISO and in the assay with WaGa was “inactive” in each case. Moreover, the Potency result in the assay on C33A, in the assay on CAOV3, with CASKI, with Es-2, in the assay with HeLa and in the assay with Hek293T was “inactive” in each case. Further, the Potency entry in the assay with JEG-3, in the assay with OV90, in the assay on PA-1, in the assay with Tov-21-G and in the assay with Tov112D was “inactive” in each case. Also, the activity, negative = cell killing was -11.3% in [1] (setting [2]), -20.2% in assay [1] (setting [3]), -14% in assay [1] (setting [5]) and -7.06% in [1] (setting [4]).
